D1 agonist = agonists of human D1 dopamine receptor; P21728; HEK293 T-REx D1 cells, calcium flux, agonist mode; 1% of 360,000 active; activation, % at 2 µM; AID 504660; further: 0% is about no effect
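Agonism was scored from calcium flux recorded over 180 s (1 read/s) after pintool compound addition, following a 10-cycle baseline. Cells were inducible force-coupled HEK293 TREx D1, plated overnight at 30 C and loaded with no-wash calcium dye.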
D1 antagonist = antagonists of human D1 dopamine receptor; 3.2% of 360,000 active; AID 504652; HEK293 TREx D1 cells, calcium flux, dopamine EC80; stronger effect = lower value; activity change, negative = inhibition, % at 10 µM; in the data active means activity change below about -30%; further: on the % scale 0 is the no-effect control and ±100 the full control effect
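Allosteric or orthosteric antagonism assessed as attenuation of the calcium response to EC80 dopamine, added 180 s after compound, in induced HEK293 Trex D1 cells loaded with no-wash calcium dye.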
TRHR enhancer = TRH receptor (human) allosteric enhancement; TRHR cells, fluo-8 calcium fluorescence, EC20 TRH enhancement; enhancement, % at 2 µM; 0.66% of 360,000 active; in the data active means enhancement above about 30%; further: 0% is about no effect
Target sequence (P34981 whole entry, looked up): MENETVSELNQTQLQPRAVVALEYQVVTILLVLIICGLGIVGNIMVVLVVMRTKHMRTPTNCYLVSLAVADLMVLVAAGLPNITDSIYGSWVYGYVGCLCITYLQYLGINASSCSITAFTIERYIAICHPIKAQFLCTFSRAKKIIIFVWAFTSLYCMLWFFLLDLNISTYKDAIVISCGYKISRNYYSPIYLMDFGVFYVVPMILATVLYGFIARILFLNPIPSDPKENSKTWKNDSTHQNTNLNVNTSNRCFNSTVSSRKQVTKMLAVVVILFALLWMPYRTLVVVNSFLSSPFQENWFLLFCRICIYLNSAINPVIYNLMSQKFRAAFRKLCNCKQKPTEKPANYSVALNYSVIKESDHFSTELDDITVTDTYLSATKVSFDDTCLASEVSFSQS
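Enhancer read-out: after compound pinning and an initial kinetic agonist-mode read, an EC20 of TRH (10 nM final) was injected and fluo-8 calcium signal (Ex 480/Em 530) followed at 1 s/cycle for 100 cycles in TRHR-expressing cells.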
D1 potentiator = potentiators of human D1 dopamine receptor | potentiation, % at 10 µM | HEK293 TREx D1 cells, calcium flux, dopamine EC20 potentiation | AID 504651 | P21728 | 0.036% of 360,000 active; in the data active means potentiation above about 30%; further: 0% is about no effect
TRHR ag = activates the human TRH receptor. 0.18% of 360,000 active. activation, % at 2 µM. TRHR cells, calcium flux fluo-8, FDSS agonist mode; further: 0% is about no effect
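Read-out: compound-evoked intracellular calcium rise in TRHR cells, fluo-8 dye, kinetic FDSS fluorescence at 1 s/cycle following a 10-cycle baseline. Cells cultured overnight before dye loading (30 min–1.5 h, RT).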
Active calls of the source: *; . = no result given; ! = not active in a repeat. In the library only some 4.7% were active in any assay of this set; here they are far more common. Unless noted, no stated cut-off is given here; in the data, active means activation above about 30%; inactive means the rest.

SMILES | D1 agonist | D1 antagonist | TRHR enhancer | D1 potentiator | TRHR ag
Cc1ccc(N(CC(=O)Nc2ccc(Br)c(C)c2)S(=O)(=O)c2cccs2)cc1 | 3 | -52* | 0 | -3 | 1
CCc1cccc(C)c1NC(=O)Cn1cc2c(n1)CCCCC2 | 8 | -11 | -10 | -2 | -1
COc1cc2nc(CN(C)Cc3ccc(Cl)cc3)[nH]c(=O)c2cc1OC | 4 | 19 | -2 | 3 | 1
CCOC(=O)CSC1=NC(=O)/C(=C\c2ccc(Cl)cc2)S1 | 100* | 0 | 1 | -3 | 0
CCCC1=NN2C(=N)/C(=C\c3ccc(OCCOc4ccc(NC(C)=O)cc4)c(OC)c3)C(=O)N=C2S1 | 1 | -18 | 31* | -4 | 1
CCOC(=O)c1cnc2c(C)cc(Cl)cc2c1NCCCN1CCOCC1 | 4 | -35* | 3 | 5 | 0
COc1ccc(NC(=O)CCS(=O)(=O)c2ccc(OC)cc2)cc1 | -1 | -42* | 5 | -12 | -2
COc1ccc(C(=O)Nc2ccc(S(=O)(=O)NC(C)=O)cc2)cc1[N+](=O)[O-] | 2 | 6 | 5 | -2 | 1
CS(=O)(=O)C1=NSC2=NC(=O)/C(=C\c3cccn3-c3ccc(Cl)cc3)C(=N)N21 | 4 | -36* | -5 | -5 | 0
COc1ccc(/C=C/C(=O)NC(=S)NNC(=O)c2c(-c3ccccc3)noc2C)cc1 | 3 | 6 | 7 | -10 | 1
COc1ccc(OC)c(NC(=O)c2c(NCc3ccc(OC)c(OC)c3)sc3c2CCC(C)C3)c1 (stereo not drawn) | 0 | 1 | 2 | -3 | 1
CC(C)C(C(=O)OCC(=O)c1cccc([N+](=O)[O-])c1)N1C(=O)[C@@H]2[C@H]3CC[C@H](C3)[C@@H]2C1=O (stereo partly drawn) | 2 | -33* | -4 | 2 | 0
C=CCn1c(Cc2nc3ccc(Cl)cc3[nH]2)n[nH]c1=S | 3 | 4 | -1 | 0 | 1
Cc1ccc(Nc2ncc(C(=O)N3CCN(c4ccc(F)cc4)CC3)c3ccccc23)cc1Cl | -2 | -9 | 2 | 0 | 0
Cc1cc(Cl)ccc1NC(=O)CN1C(=O)CSc2ccc(S(=O)(=O)N(C)C)cc21 | 3 | -9 | -6 | -2 | 0
CN1C[C@@H]2C(c3ccc(C(F)(F)F)cc3)C3(c4ccccc4)CC2(C3)[C@H]1c1ccccc1 (stereo partly drawn) | 6 | 24 | 0 | 3 | 0
Cc1cc(C(=O)Nc2ccccc2C(=O)O)ccc1NC(=O)COc1ccccc1Cl | 0 | -2 | 35* | -1 | -1
CCc1ccc(NC(=O)c2ccc(S(=O)(=O)NCc3cccnc3)cc2)cc1 | 10 | -34* | 11 | . | 1
CCc1ccc(CN2CCC(CO)(CC3CCCCO3)CC2)o1 (stereo not drawn) | 4 | -38* | 1 | -6 | 1
COc1cccc(CNC(=O)CCc2c(C)nc3c(c(C)nn3-c3ccc(C)c(C)c3)c2C)c1 | -1 | -6 | -3 | 1 | 1
COc1ccccc1NC(=O)c1sc(-c2ccc(Cl)cc2)cc1N | 4 | -12 | -2 | -2 | -1
COc1ccc(/C=C(\C#N)C(=O)OCC(=O)NCc2ccccc2)cc1 | 0 | 0 | 0 | 1 | 0
CC(C)(C)c1ccc(C(=O)NC(=S)NNC(=O)c2cccs2)cc1 | 367* | 156 | 7 | 29 | 34*
CCOc1ccc(/C=C/c2nc(C#N)c(N3CCN(c4ccc(OC)cc4)CC3)o2)cc1 | -1 | 6 | 1 | 2 | 1
CC(C)(C)OC(=O)NCC12C=CC(O1)C1C(=O)N(Cc3ccccc3)C(=O)C12 (stereo not drawn) | 18 | -33* | 1 | 4 | 0
SMILES | D1 agonist | D1 antagonist | TRHR enhancer | D1 potentiator | TRHR ag
Cc1ccc(N2CC(NC(=O)c3cc4ccccc4o3)CC2=O)cc1C (stereo not drawn) | -2 | . | 5 | 0 | 1
CN1C(=O)C2CCCCN2c2ccc(C(=O)NCc3ccccc3Br)cc21 (stereo not drawn) | 0 | -7 | 12 | -1 | -1
Cc1ccc(C(=O)OCC(=O)Nc2ccccc2Cl)c(O)c1 | 1 | -4 | 0 | 3 | 0
CCOC(=O)c1ccc(-n2c(CCC(=O)O)ccc2-c2ccc(Br)cc2)cc1 | 4 | -31* | 1 | -3 | 0
Cc1cc(C)n(CCCNC(=O)c2ccco2)n1 | 1 | -31* | -5 | -6 | 0
COc1ccc(NC(=O)C2=CC(c3ccc(C)cc3)=NS(=O)(=O)N2C)cc1OC | 1 | -10 | 1 | -2 | 0
CC(=O)c1ccc(OCc2cc(C(=O)N3CCOCC3)no2)cc1 | 4 | 3 | -2 | 2 | 0
CN(C(=O)CSc1nc2ccccc2[nH]1)c1ccc(F)cc1 | 0 | -38* | -1 | -7 | 0
CCOc1ccc(/C=C/c2nc(C#N)c(N3CCC(C)CC3)o2)cc1 | 3 | 12 | -10 | 0 | 0
Nc1nonc1C(=O)NCCNCc1cc(Br)ccc1OCc1ccccc1F | 31* | -10 | 2 | -8 | 0
CC(C)OCCCN(Cc1ccco1)C(=O)c1cc2c(s1)-c1ccccc1OC2 | 4 | -17 | -1 | -1 | 1
N#Cc1ccc(-c2ccc(OCC(=O)Nc3cccnc3)cc2)cc1 | 20 | -45* | -2 | -7 | 1
COc1ccc(S(=O)(=O)Nc2ccc(-c3cn4c(C)csc4n3)cc2)cc1 | 1 | -72* | 2 | -4 | -1
Cc1ccccc1-n1nc(CO)c(C(=O)NCc2cccs2)n1 | 0 | -11 | -3 | 2 | -2
COc1ccc(-c2cn3nc(N4CCC(C(=O)Nc5cc(Cl)ccc5C)CC4)sc3n2)cc1 | -1 | 21 | 5 | -1 | 0
CC(C)CC(=O)Nc1nnc(SCC(=O)Nc2nccs2)s1 | 7 | -35* | 3 | -1 | 0
Cc1ccc(S(=O)(=O)Nc2cc(Cl)c3oc4c(c3c2)CCCC4)cc1 | -1 | 23 | 12 | 1 | -2
Cc1cccc(C)c1N1CCN(C(=O)Nc2ccc3c(c2)OCCO3)CC1 | 20 | -34* | -1 | -6 | 0
COc1ccccc1CNCC(O)(c1ccc(F)cc1)c1ccc(F)cc1 | 2 | -52* | -8 | -10 | 1
CC(=O)Nc1ccc(NC(=O)CSc2nnc(NC(=O)Cc3ccc(F)cc3)s2)cc1 | 1 | -53* | -19 | -20 | 0
O=S(=O)(c1ccc2c(c1)OCCO2)N1CCC(n2nnc3cc(F)ccc32)CC1 | 5 | -4 | -3 | -7 | 1
CCN(CC)c1ccc(NS(=O)(=O)c2ccc(-c3coc(C)n3)cc2)c(C)c1 | 0 | -34* | -5 | -6 | -1
Cc1ccc(NC2=NC3(CCCC3)N=C(N)N2)c(C)c1 | 1 | -37* | -6 | -4 | -1
COCCCNCCCOc1ccc(Cl)cc1Br | 8 | -1 | 1 | -4 | 2
O=C(NCc1ccccc1)c1cnc(N2CCCCC2)c2ccccc12 | 0 | 4 | -6 | -3 | -1
CN(Cc1ccsc1)C(=O)CCc1nnc(Cc2c[nH]c3ccccc23)o1 | 0 | 2 | 36* | -2 | 0
O=C1C(=O)N(Cc2cccnc2)C(c2cccc(F)c2)/C1=C(/O)c1ccc2c(c1)OCO2 (stereo not drawn) | 2 | -62* | -4 | -10 | 2
CCCC(=O)N1CCN(c2nc3ccccc3s2)CC1 | 4 | 7 | 3 | -5 | 1
